Common to all, as to conditions: mRNA level, 48 h; actives raise or lower the signal
Read-out in experiment [1]: cysteine-aspartic acid protease (CASP8), CASP8 (gene 841)
As to the kind of experiment: LTEA_HepaRG_CASP8: Life Technologies and Expression Analysis (LTEA) Assay for cysteine-aspartic acid protease (CASP8) using HepaRG (AID 2283480). Summed up: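 Differentiated human HepaRG cells, plated 48 h then switched to serum-free induction medium, were exposed in duplicate for 48 h to 8 half-log concentrations up to 100 uM in 0.5% DMSO. CASP8 mRNA was quantified by qRT-PCR, normalized to ACTB/GAPDH/POLR2A.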

Read-out in experiment [2]: Cytochrome P450 (CYP2B6), CYP2B6 (gene 1555)
As to the kind of experiment: LTEA_HepaRG_CYP2B6: Life Technologies and Expression Analysis (LTEA) Assay for Cytochrome P450 (CYP2B6) using HepaRG (AID 2283481). The method, boiled down:
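CYP2B6 transcript level quantified by qRT-PCR against three housekeeping genes, fitted bidirectionally relative to DMSO. HepaRG cultures received chemicals for 48 h, 8-point half-log series from 100 uM in 0.5% DMSO, duplicate wells, serum-free induction medium.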

Read-out in experiment [3]: Cytochrome P450 2C19 (Homo sapiens) (UniProt P33261)
As to the kind of experiment: LTEA_HepaRG_CYP2C19: Life Technologies and Expression Analysis (LTEA) Assay for CYP2C19 using HepaRG (AID 2283482). Summed up:
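CYP2C19 transcript levels by qRT-PCR, normalized to three housekeeping genes, in HepaRG cells after 48 h chemical exposure. Eight-point half-log series topping at 100 uM, 0.5% DMSO vehicle. Increases and decreases both fitted against DMSO.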

Read-out in another experiment: CYP2C8 (gene 1558)
Put plainly: LTEA_HepaRG_CYP2C8: Life Technologies and Expression Analysis (LTEA) Assay for CYP2C8 using HepaRG (AID 2283483). Summed up:
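Differentiated human HepaRG cells were exposed for 48 h in serum-free induction medium to eight half-log concentrations up to 100 uM in 0.5% DMSO, in duplicate. CYP2C8 mRNA was measured by TaqMan qRT-PCR, normalized to ACTB, GAPDH and POLR2A, and fitted bidirectionally against DMSO.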

Read-out in a further experiment: CYP2C9 (gene 1559)
Put plainly: LTEA_HepaRG_CYP2C9: Life Technologies and Expression Analysis (LTEA) Assay for CYP2C9 using HepaRG (AID 2283484). Summed up:
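Differentiated human HepaRG cells were exposed 48 h in serum-free induction medium to eight half-log concentrations up to 100 uM in 0.5% DMSO. CYP2C9 mRNA was measured by qRT-PCR, normalized to ACTB, GAPDH and POLR2A, and fitted bidirectionally against DMSO.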

Read-out in another experiment: CYP4A11 (gene 1579)
As to the kind of experiment: LTEA_HepaRG_CYP4A11: Life Technologies and Expression Analysis (LTEA) Assay for CYP4A11 using HepaRG (AID 2283486). Summed up:
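Readout is CYP4A11 transcript level by qRT-PCR, normalized to three housekeeping genes and fitted bidirectionally against 0.5% DMSO. Human HepaRG cells were treated 48 h, in duplicate, with an 8-point half-log series topping at 100 uM.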

Read-out in experiment [4]: Cytochrome P450 3A4 (Homo sapiens) (UniProt P08684)
As to the kind of experiment: LTEA_HepaRG_CYP3A4: Life Technologies and Expression Analysis (LTEA) Assay for CYP3A4 using HepaRG (AID 2283487). Summed up: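 CYP3A4 transcript measured by TaqMan qRT-PCR and normalized to three housekeeping genes after 48 h chemical exposure of human HepaRG cells. Top concentration 100 uM, half-log steps, 0.5% DMSO vehicle; gain or loss fitted against DMSO baseline.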

Read-out in experiment [5]: Pro-epidermal growth factor (Homo sapiens) (UniProt P01133)
As to the kind of experiment: LTEA_HepaRG_EGF: Life Technologies and Expression Analysis (LTEA) Assay for Epidermal growth factor (EGF) using HepaRG (AID 2283489). The method, boiled down:
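EGF transcript measured by Fluidigm TaqMan qRT-PCR with three housekeeping genes for normalization, 48 h after dosing HepaRG cultures in duplicate (top 100 uM, half-log steps, 0.5% DMSO vehicle). Gain or loss relative to DMSO fitted.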

Read-out in experiment [6]: DNA damage-inducible transcript 3 (DDIT3), DDIT3 (gene 1649)
Put plainly: LTEA_HepaRG_DDIT3: Life Technologies and Expression Analysis (LTEA) Assay for DNA damage-inducible transcript 3 (DDIT3) using HepaRG (AID 2283488). Summed up: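 Differentiated human HepaRG cells in serum-free induction medium were exposed in duplicate for 48 h to 8 concentrations (top 100 uM, half-log steps, 0.5% DMSO). DDIT3 mRNA measured by TaqMan qRT-PCR, normalized to ACTB/GAPDH/POLR2A; bidirectional fit versus DMSO.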

Read-out in a further experiment: CYP2E1 (gene 1571)
As to the kind of experiment: LTEA_HepaRG_CYP2E1: Life Technologies and Expression Analysis (LTEA) Assay for CYP2E1 using HepaRG (AID 2283485). Summed up: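 HepaRG cells in serum-free induction medium exposed 48 h to test chemicals, 8 half-log concentrations up to 100 uM in 0.5% DMSO, duplicate. CYP2E1 mRNA by qRT-PCR, normalized to ACTB, GAPDH, POLR2A; bidirectional fit versus DMSO.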

The record followed here is PubChem BioAssay (EPA / NIEHS).

The structures appear in SMILES notation. The source made the active and inactive calls. How the source made its calls: active means hit-call score of the fitted dose curve at least 0.9, where 1 is the maximum; inactive means score below 0.9.

Sequence of Cytochrome P450 3A4 (Homo sapiens) (P08684 whole entry, looked up): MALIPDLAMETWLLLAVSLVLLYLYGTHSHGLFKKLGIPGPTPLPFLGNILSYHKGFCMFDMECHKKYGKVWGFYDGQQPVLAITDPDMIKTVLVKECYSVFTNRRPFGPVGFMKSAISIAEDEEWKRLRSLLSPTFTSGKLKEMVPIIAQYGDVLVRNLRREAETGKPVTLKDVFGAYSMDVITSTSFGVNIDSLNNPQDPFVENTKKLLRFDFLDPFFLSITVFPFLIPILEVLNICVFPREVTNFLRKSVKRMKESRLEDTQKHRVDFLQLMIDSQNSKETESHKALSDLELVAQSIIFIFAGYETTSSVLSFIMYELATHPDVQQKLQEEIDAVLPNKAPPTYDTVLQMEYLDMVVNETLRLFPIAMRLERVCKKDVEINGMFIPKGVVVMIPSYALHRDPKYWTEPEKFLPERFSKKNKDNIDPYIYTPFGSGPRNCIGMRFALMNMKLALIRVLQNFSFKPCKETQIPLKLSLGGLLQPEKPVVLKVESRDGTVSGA
Sequence of Cytochrome P450 2C19 (Homo sapiens) (P33261 whole entry, looked up): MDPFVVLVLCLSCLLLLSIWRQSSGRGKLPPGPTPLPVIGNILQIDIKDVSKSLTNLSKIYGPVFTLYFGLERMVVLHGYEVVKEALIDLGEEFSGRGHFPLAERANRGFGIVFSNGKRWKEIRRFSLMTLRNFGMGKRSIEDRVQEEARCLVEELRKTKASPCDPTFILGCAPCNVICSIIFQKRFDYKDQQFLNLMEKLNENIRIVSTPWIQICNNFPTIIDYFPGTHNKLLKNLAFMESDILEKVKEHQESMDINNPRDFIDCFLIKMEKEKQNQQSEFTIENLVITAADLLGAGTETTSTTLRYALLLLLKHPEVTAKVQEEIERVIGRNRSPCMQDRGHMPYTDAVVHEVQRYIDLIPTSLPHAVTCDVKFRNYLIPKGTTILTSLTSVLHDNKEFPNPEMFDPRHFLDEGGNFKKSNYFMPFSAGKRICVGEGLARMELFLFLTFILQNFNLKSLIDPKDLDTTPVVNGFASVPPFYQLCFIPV

As for `CC(Cc1ccc(OCC(=O)O)cc1)NCC(O)c1csc(C(F)(F)F)n1` (stereo unspecified), the molecule was called inactive (in [1]; in experiment [2]; in [3]; with CYP2C8 (gene 1558); in the experiment with CYP2C9 (gene 1559); with CYP4A11 (gene 1579)). Further, the molecule was called inactive in [4] and in [5].
On to `O=[N+]([O-])c1ccccc1`, for which the outcome (in experiment [1]; in experiment [2]; in experiment [3]; with CYP2C8 (gene 1558); with CYP2C9 (gene 1559); in the experiment with CYP4A11 (gene 1579)) was inactive. For the same molecule, the outcome in experiment [4] was inactive.
`O=C(O)C(Cl)Cl`: the call (in experiment [1]; in [2]; in experiment [3]; with CYP2C8 (gene 1558); in the experiment with CYP2C9 (gene 1559); with CYP4A11 (gene 1579)) was inactive. Further, the result in [4] and in experiment [5] was inactive.
Usually AC50 stands for the concentration giving half of the maximal activity seen. Turning to `ClC1=C(Cl)C2(Cl)C3C(Cl)C(Cl)CC3C1(Cl)C2(Cl)Cl` (stereo unspecified), the outcome (in experiment [1]; with CYP2C9 (gene 1559)) was inactive. The half-maximal activity concentration (AC50) in [2] was 0.994 µM (active); in [3], 2.42 µM (active); in the experiment with CYP2C8 (gene 1558), 2.17 µM (active); with CYP4A11 (gene 1579) it was 24.6 µM (active); in experiment [4] it was 4.39 µM (active); in [6] it was 82.1 µM (active). Further, the AC50 in experiment [5] was 18.4 µM (active).
In the case of `ClC(Cl)(Cl)c1ccccc1`, the molecule was classed as inactive (in [1]; in [2]; in [3]; with CYP2C8 (gene 1558); with CYP2C9 (gene 1559); in the experiment with CYP4A11 (gene 1579)). The molecule was classed as inactive in experiment [4] and in [5].
For `CCOc1ccc(C(C)(C)COCc2cccc(Oc3ccccc3)c2)cc1`, the molecule was classed as inactive (in experiment [1]; in the experiment with CYP2C9 (gene 1559)). Also, the concentration at half-maximal activity (AC50) in experiment [2] is 0.63 µM (active); in [3], 4.25 µM (active); in the experiment with CYP2C8 (gene 1558), 3.05 µM (active); in the experiment with CYP4A11 (gene 1579), 61.5 µM (active); in [4], 4.91 µM (active); in experiment [5], 15 µM (active).
Consider `O=P1(N(CCCl)CCCl)NCCCO1` (stereo unspecified), for which the molecule was classed as inactive (in experiment [1]; in experiment [3]; with CYP2C8 (gene 1558); with CYP2C9 (gene 1559); with CYP4A11 (gene 1579); in [4]). Also, the molecule was classed as inactive in experiment [5]. Besides, in experiment [2], the concentration at half-maximal activity (AC50) is 50 µM (active).
Take `Cc1cccc(N)c1`: the call (in experiment [1]; in [2]; in experiment [3]; in the experiment with CYP2C8 (gene 1558); with CYP2C9 (gene 1559); with CYP4A11 (gene 1579)) was inactive. In addition, the molecule was called inactive in experiment [4].
As for `CCOC(=O)c1ccccc1C(=O)OCC`, the call (in experiment [1]; in [2]; in experiment [3]; with CYP2C8 (gene 1558); with CYP2C9 (gene 1559); in the experiment with CYP4A11 (gene 1579)) was inactive. In addition, the molecule was classed as inactive in [4] and in experiment [5].
In the case of `CCOS(=O)(=O)OCC`, the molecule was called inactive (in experiment [1]; in experiment [2]; in [3]; with CYP2C8 (gene 1558); with CYP2C9 (gene 1559); in the experiment with CYP4A11 (gene 1579)). The result in [4] and in experiment [5] was inactive.
For the molecule `CCN(CC)c1ccccc1`, the outcome (in [1]; in experiment [2]; in experiment [3]; in the experiment with CYP2C8 (gene 1558); with CYP2C9 (gene 1559); with CYP4A11 (gene 1579)) was inactive. Besides, the call in [4] and in experiment [5] was inactive.
As to `CCCCN(CCCC)N=O`, the molecule was classed as inactive (in experiment [1]; in experiment [2]; in experiment [3]; with CYP2C8 (gene 1558); with CYP2C9 (gene 1559); in the experiment with CYP4A11 (gene 1579)). The molecule was classed as inactive in experiment [4] and in [5].
Turning to `[N-]=[N+]=[N-]`, the result in experiment [1], in experiment [3], in experiment [4] and in [5] was inactive. Moreover, the AC50 in experiment [2] is 88.3 µM (active); with CYP2C8 (gene 1558) it was 79.9 µM (active); with CYP2C9 (gene 1559), 78.6 µM (active); with CYP4A11 (gene 1579) it was 70.6 µM (active).
For the molecule `CCCCCCCc1ccc(O)cc1`, the outcome (in experiment [1]; in [2]; in experiment [3]; with CYP2C8 (gene 1558); with CYP2C9 (gene 1559); in the experiment with CYP4A11 (gene 1579)) was inactive. Moreover, the call in experiment [4] and in [5] was inactive.
Consider `CC(C)(C)OOC(C)(C)C`, for which the call (in [1]; in [2]; in [3]; in the experiment with CYP2C8 (gene 1558); in the experiment with CYP2C9 (gene 1559); with CYP4A11 (gene 1579)) was inactive. For the same molecule, the call in experiment [4] and in experiment [5] was inactive.
Consider `ClC(Cl)c1ccccc1`, for which the molecule was classed as inactive (in [1]; in [3]; with CYP2C8 (gene 1558); with CYP2C9 (gene 1559); with CYP4A11 (gene 1579); in experiment [4]). The call in [5] was inactive. Moreover, the concentration at half-maximal activity (AC50) in experiment [2] was 22.8 µM (active).
With `CCNc1nc(Cl)nc(NC(C)(C)C)n1`, the call (in experiment [1]; with CYP2C9 (gene 1559); in experiment [5]) was inactive. The half-maximal activity concentration (AC50) was 1.01 µM (active) in experiment [2]; 2.46 µM (active) in experiment [3]; 2.37 µM (active) in the experiment with CYP2C8 (gene 1558); 9.92 µM (active) with CYP4A11 (gene 1579); 2.11 µM (active) in experiment [4].
For the molecule `Nc1ccc(Cl)cc1`, the molecule was classed as inactive (in experiment [1]; in experiment [2]; in experiment [3]; in the experiment with CYP2C8 (gene 1558); in the experiment with CYP2C9 (gene 1559); with CYP4A11 (gene 1579)). Besides, the result in [4], in experiment [6] and in experiment [5] was inactive.
Regarding `CCC(C)(C)c1ccc(O)cc1`, the result (in experiment [1]; in experiment [2]; in [3]; in the experiment with CYP2C8 (gene 1558); in the experiment with CYP2C9 (gene 1559); in the experiment with CYP4A11 (gene 1579)) was inactive. Also, the call in experiment [4] and in [5] was inactive.
For `c1nc[nH]n1`, the outcome (in [1]; in experiment [2]; in experiment [3]; in the experiment with CYP2C8 (gene 1558); in the experiment with CYP2C9 (gene 1559); with CYP2E1 (gene 1571)) was inactive. Besides, the result (in the experiment with CYP4A11 (gene 1579); in experiment [4]; in experiment [5]) was inactive.
